# Test results: PubChem BioAssay (NCATS)
# “And” between values parts separate entries of the source, which are not always exact repeats. Equal values may be shown once. Records with an inconclusive call do not appear. Where a call stands in place of a potency, no number is given. The source made the active and inactive calls. Unless noted, calls follow the shape of the dose curve; as a rule, active = well fitted curve in the direction sought with a large enough effect; inconclusive = small, poorly fitted or top-dose-only effect, or another doubt; inactive = no such curve, though single readings can be large; an effect the other way counts as inactive or inconclusive.
# Columns and labels:
# [1] = Primary qHTS for inhibitors of MERS-S pseudo-typed particle cell entry (AID 1479149; calls by dose curve; also: nearly all actives have a fitted effect of over 60% in size; also: potency is read from the fitted curve at half-maximal effect); details: outcome: dose series up to 57.1 µM unless noted
# [2] = target: Guanine nucleotide-binding protein G(i) subunit alpha-1 (Homo sapiens) (UniProt P63096); assay: qHTS Assay for Inhibitors of RGS12 GoLoco Motif Activity (Green Fluorophore) (AID 879);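 also: negative values mean loss of peptide binding seen as reduced polarization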
# Chain of Guanine nucleotide-binding protein G(i) subunit alpha-1 (Homo sapiens) (P63096 whole entry, looked up): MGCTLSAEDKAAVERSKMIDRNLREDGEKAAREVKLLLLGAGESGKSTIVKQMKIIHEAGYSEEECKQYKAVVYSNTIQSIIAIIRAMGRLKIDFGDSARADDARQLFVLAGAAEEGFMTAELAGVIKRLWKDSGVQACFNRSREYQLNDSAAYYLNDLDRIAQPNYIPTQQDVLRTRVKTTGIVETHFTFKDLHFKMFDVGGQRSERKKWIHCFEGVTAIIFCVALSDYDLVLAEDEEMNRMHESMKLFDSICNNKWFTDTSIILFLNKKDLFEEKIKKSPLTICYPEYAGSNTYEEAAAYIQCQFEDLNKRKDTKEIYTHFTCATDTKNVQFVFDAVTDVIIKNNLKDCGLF
# Outline: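 A drop in FITC polarization marked displacement of the FITC-tagged RGS12 GoLoco peptide (10 nM) from Gαi1 (50 nM). Compounds were incubated 10 min at room temperature in Tris pH 7.5 buffer containing 150 mM NaCl, 0.1 mM GDP and 0.05% NP40; unlabeled peptide titration served as control.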
# [3] = qHTS Assay for Identification of Small Molecule Antagonists for NFkB Signaling Pathway (AID 895; active = well fitted inhibition curve with a large enough effect in the signal ratio, with a control signal flat, not every such curve was filed as active; the % refers to the signal ratio; also: potency is read from the fitted curve at half-maximal effect)
# Outline: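 ME-180 NFkB-bla cells (beta-lactamase under NFkB response element), plated overnight, treated with compound then 10 pM TNF alpha (about EC50) for 5 hrs at 37 C. LiveBLAzer FRET read at 460/530 nm emission, 405 nm excitation.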
# [4] = target: Pyruvate kinase (Leishmania mexicana) (UniProt Q27686); assay: qHTS Validation Assay for Inhibitors of Leishmania Mexicana Pyruvate Kinase (AID 945)
# Chain of Pyruvate kinase (Leishmania mexicana) (Q27686 2-499 E452W): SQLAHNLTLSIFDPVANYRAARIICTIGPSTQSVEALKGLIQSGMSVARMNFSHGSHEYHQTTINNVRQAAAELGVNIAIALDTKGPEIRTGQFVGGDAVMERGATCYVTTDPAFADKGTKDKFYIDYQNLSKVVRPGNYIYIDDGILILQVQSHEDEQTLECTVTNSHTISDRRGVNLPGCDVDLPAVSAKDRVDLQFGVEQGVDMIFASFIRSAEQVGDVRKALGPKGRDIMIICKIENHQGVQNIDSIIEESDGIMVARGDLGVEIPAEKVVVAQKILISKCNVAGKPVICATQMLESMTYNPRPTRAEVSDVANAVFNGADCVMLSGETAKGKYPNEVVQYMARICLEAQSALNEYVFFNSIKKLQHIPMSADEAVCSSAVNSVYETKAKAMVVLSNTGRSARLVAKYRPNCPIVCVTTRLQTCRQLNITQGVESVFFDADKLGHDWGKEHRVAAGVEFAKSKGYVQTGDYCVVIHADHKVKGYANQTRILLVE
# Outline: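 LmPYK E451W 0.2 nM; 0.5 mM PEP, 0.1 mM ADP, 7 mM MgCl2, 50 mM KCl, imidazole pH 7.2, 0.01% Tween 20, 0.05% BSA; 1 h RT; PKLight luminescence; DMSO-normalized.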
# [5] = target: Pyruvate kinase PKM (Homo sapiens) (UniProt P14618); assay: qHTS Assay for Activators of Human Muscle Pyruvate Kinase (AID 954; active = well fitted curve in the direction sought with a large enough effect, not every such curve was filed as active)
# Chain of Pyruvate kinase PKM (Homo sapiens) (P14618 whole entry, looked up): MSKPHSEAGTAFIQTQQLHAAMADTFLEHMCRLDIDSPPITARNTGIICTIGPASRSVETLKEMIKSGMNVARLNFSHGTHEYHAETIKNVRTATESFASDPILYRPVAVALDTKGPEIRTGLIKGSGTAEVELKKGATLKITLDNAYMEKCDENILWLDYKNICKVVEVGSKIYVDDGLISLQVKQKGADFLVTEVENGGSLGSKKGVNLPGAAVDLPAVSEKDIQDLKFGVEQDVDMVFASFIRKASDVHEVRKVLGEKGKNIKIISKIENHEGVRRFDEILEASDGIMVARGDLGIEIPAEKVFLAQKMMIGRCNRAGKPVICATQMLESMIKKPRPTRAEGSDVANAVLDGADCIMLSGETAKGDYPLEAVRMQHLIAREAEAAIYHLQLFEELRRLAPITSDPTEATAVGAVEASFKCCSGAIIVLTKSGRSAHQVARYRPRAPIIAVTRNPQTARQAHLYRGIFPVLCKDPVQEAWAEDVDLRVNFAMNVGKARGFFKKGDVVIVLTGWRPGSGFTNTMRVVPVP
# Outline: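 ATP production by PKM2 detected via luciferase luminescence after 1 h room-temperature reaction (0.1 nM enzyme, PEP at Km 0.5 mM, ADP 0.1 mM, pH 7.2 imidazole buffer). Inhibition scaled to no-enzyme control; activation referenced to 0.3 nM enzyme wells.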
# [6] = target: Alpha-galactosidase (Coffea arabica) (UniProt Q42656); assay: Counterscreen for Glucocerebrosidase Inhibitors: qHTS Assay for Coffee Bean alpha-Galactosidase at pH 4.5 (AID 957)
# Chain of Alpha-galactosidase (Coffea arabica) (Q42656 whole entry, looked up): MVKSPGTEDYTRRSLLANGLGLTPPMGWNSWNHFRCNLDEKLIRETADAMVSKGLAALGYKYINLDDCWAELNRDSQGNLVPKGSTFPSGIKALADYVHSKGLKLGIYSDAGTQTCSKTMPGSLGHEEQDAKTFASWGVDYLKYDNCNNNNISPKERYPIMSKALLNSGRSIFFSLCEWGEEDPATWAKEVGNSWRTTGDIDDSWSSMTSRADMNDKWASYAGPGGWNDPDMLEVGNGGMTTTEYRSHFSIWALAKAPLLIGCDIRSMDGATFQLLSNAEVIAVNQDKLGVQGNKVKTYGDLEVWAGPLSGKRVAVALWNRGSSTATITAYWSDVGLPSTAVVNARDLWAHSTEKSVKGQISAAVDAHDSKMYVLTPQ
# Outline: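 Enzyme is added first (2 nM final), then compounds titrated from 0.7 nM to 77 uM, then 80 uM 4-methylumbelliferyl alpha-D-galactopyranoside; after 20 min at room temperature a pH 10 NaOH/glycine stop precedes fluorescence reading at 365/440 nm.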
# [7] = target: alpha-glucosidase (Oryza sativa, rice) (UniProt Q653V4); assay: Counterscreen for Glucocerebrosidase Inhibitors: qHTS Assay for Rice alpha-Glucosidase at pH 5.0 (AID 997)
# Outline: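 Endpoint fluorogenic assay at pH 5.0: compounds (0.7 nM to 77 uM) titrated against 4 nM rice enzyme and 400 uM 4-MU-alpha-glucoside for 20 min at room temperature; NaOH/glycine stop, read ex 365/em 440 nm, Hill-fitted AC50.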
# [8] = target: Alpha-galactosidase (Coffea arabica) (UniProt Q42656); assay: Counterscreen for Glucocerebrosidase Inhibitors: qHTS Assay for Coffee Bean alpha-Galactosidase at pH 5.9 (AID 998)
# Outline: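 Enzyme 2 nM + cpd (0.7 nM–77 uM titration) + 4-MU-alpha-Gal 80 uM, pH 5.9 citrate/Tween-20, RT 20 min, NaOH/glycine stop pH 10, fluor 365/440. Normalized to no-enzyme and full-activity controls; Hill-fit AC50.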
# [9] = target: Transient receptor potential cation channel subfamily V member 1 (Homo sapiens) (UniProt Q8NER1); assay: HTS Assay for Compounds that Act as Enhancers of the Vanilloid Receptor 1 (AID 488979)
# Chain of Transient receptor potential cation channel subfamily V member 1 (Homo sapiens) (Q8NER1 whole entry, looked up): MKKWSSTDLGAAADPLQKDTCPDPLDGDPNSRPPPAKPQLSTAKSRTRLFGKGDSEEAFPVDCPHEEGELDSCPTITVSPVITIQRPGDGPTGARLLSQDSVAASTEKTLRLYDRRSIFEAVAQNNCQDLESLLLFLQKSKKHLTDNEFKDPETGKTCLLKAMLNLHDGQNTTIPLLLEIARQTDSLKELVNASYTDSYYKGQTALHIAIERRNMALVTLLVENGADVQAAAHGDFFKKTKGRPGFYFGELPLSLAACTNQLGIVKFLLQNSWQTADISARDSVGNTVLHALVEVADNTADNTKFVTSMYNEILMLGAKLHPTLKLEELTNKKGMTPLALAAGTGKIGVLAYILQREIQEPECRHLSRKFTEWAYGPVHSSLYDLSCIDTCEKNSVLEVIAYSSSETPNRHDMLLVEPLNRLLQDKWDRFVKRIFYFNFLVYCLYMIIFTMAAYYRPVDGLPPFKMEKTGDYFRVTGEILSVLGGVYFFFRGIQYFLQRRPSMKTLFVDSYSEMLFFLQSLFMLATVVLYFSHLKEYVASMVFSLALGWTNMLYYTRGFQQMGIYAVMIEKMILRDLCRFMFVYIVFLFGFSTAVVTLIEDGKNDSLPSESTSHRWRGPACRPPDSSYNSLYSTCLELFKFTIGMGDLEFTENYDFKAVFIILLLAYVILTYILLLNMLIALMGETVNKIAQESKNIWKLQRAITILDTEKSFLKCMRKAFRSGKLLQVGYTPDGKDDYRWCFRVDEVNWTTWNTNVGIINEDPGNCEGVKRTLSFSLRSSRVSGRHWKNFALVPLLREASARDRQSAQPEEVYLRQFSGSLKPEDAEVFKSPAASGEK
# Outline: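 TRPV1 cells loaded with Fluo-8 calcium dye; compound added and Ca2+ signal (ex 480/em 520 nm) followed 3 min, then capsaicin at EC20 added and read 2 more min to detect enhancement.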
# [10] = qHTS drug screen for cell cycle checkpoint inhibitors in PARPi-resistant BRCA-mutant ovarian cancer cell lines. (AID 1963452; calls by dose curve); details: PEO1/OlaR viability, CellTiter-Glo luminescence, 96 h, stronger effect = lower value
# Outline: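 PEO1, PEO4 and PEO1/OlaR ovarian cancer cells, 600 per well, exposed 96 h at 37C to a dilution series. Viability read by CellTiter-Glo luminescence, normalized to DMSO and empty wells; activity summarized as Z-AUC.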
# [11] = Validation screen for small molecules that induce DNA re-replication in MCF 10A normal breast cells (AID 463097); also: nearly all actives have a fitted effect of over 60% in size
# Outline: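 DNA re-replication was detected as a rise in nuclei with elevated Hoechst fluorescence after a 48 hr compound exposure of MCF 10A cells at 37 C.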
# [12] = target: ATP-dependent 6-phosphofructokinase (Trypanosoma brucei brucei) (UniProt O15648); assay: qHTS Assay to Find Inhibitors of T. brucei phosphofructokinase: hit validation (AID 492961);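 also: luminescence reports ADP formed as PFK phosphorylates fructose-6-phosphate with ATP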
# Chain of ATP-dependent 6-phosphofructokinase (Trypanosoma brucei brucei) (O15648 whole entry, looked up): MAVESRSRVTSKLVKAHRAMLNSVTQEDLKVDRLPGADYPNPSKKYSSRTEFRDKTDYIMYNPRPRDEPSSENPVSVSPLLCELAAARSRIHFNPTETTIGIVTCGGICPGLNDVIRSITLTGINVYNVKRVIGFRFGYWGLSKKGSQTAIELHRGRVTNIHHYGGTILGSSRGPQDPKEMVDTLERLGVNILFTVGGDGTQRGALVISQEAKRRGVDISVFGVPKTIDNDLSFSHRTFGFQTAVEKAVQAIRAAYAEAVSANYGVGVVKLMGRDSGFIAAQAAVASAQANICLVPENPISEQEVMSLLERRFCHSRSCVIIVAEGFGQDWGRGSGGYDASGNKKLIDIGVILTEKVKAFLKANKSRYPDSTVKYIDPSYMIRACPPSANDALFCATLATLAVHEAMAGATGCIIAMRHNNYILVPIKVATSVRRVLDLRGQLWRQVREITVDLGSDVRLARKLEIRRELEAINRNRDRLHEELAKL
# Outline: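 Inhibition of parasite PFK is measured as reduced ADP formation, quantified via luciferase after ATP depletion. Assay used 0.1 mM ATP, 0.5 mM F6P, 1.25 nM enzyme, 45 min incubation.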
# AS120 = assay: qHTS profiling for inhibitors of Plasmodium falciparum proliferation (AID 504749); also: nearly all actives have a fitted effect of over 60% in size; details: P. falciparum in erythrocytes, SYBR Green DNA, 72 h; series mostly up to 28.7 µM
# Outline: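 Each compound contacts P. falciparum-infected red blood cells for 72 h at 37 C; lysis buffer (Tris, EDTA, saponin, Triton X, SYBR Green I) is added and fluorescence measured next morning; values normalized to controls.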
# [13] = Cell Viability - LYMP2-020 (AID 986); also: nearly all actives have a fitted effect of over 55% in size; also: potency is read from the fitted curve at half-maximal effect
# Outline: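 Seed 2500 cells per well and incubate 5 hr at 37 C. Add compounds at a concentration series and incubate 24 hr at 37 C. Add CellTiter-Glo, wait 30 min at RT, read luminescence, and fit a Hill curve for AC50.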
# [14] = target: Bile acid receptor (Homo sapiens) (UniProt Q96RI1); assay: qHTS assay for small molecule antagonists of farnesoid X receptor signaling (AID 588526; calls by dose curve)
# Chain of Bile acid receptor (Homo sapiens) (Q96RI1 whole entry, looked up): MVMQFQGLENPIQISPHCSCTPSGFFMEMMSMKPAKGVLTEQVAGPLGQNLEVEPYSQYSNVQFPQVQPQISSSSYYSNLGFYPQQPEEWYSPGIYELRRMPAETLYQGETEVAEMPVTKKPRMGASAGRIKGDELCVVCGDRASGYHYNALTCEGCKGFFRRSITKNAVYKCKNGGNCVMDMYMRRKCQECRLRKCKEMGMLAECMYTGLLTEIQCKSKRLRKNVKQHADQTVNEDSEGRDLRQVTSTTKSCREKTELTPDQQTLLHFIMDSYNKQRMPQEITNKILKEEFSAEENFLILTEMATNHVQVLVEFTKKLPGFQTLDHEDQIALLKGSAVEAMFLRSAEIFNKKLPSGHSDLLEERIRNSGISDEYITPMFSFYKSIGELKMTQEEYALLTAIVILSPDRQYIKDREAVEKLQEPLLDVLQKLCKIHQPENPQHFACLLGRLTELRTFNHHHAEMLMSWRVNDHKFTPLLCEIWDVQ
# Outline: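 Antagonist mode: titrated compounds tested against chenodeoxycholic acid stimulation (normalized to 50 uM CDCA and DMSO) in GeneBLAzer HEK293T cells for 16 h. Beta-lactamase read by CCF4 fluorescence; IC50 from Hill fits.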
# [15] = qHTS assay for small molecule antagonists of peroxisome proliferator-activated receptor delta signaling (AID 588535; active = well fitted inhibition curve with a large enough effect in the signal ratio, with a control signal flat, not every such curve was filed as active; the % refers to the signal ratio;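 as to max response: cells co-treated with a PPAR-delta agonist as stimulator during compound exposure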); details: HEK293T PPARd-UAS-bla, beta-lactamase FRET ratio, 18 h; 460 nm channel
# Outline: (§1)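 Fluorescence from CCF4-loaded GeneBLAzer PPAR-delta-UAS-bla HEK293T cells (2 hrs RT loading) quantified reporter inhibition after an 18 hr, 37 C compound exposure across a titration.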
# [16] = target: Peroxisome proliferator-activated receptor delta (Homo sapiens) (UniProt Q03181); assay: as above
# Chain of Peroxisome proliferator-activated receptor delta (Homo sapiens) (Q03181 whole entry, looked up): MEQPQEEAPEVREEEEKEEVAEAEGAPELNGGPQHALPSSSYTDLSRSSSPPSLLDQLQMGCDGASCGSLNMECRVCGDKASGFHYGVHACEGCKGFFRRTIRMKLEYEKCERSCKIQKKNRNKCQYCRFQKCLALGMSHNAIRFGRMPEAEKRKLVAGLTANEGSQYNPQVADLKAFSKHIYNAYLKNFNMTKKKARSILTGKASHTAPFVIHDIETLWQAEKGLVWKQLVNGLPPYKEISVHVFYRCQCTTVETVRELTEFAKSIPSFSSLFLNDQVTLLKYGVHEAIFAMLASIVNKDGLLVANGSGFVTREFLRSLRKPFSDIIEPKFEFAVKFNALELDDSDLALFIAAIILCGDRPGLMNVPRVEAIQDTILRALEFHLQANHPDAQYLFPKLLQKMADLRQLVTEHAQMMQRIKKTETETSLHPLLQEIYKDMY
# Outline: as §1
# [17] = qHTS assay for small molecule disruptors of the mitochondrial membrane potential - 1 hr assay (AID 651754; calls by dose curve; also: nearly all actives have a fitted effect of over 35% in size)
# Outline: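 Loss of mitochondrial potential shifts the cationic dye from red mitochondrial aggregates to green cytoplasmic monomers. Cells (HepG2) are treated with compound for 1 hr before a 30 min dye incubation at 37C.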
# [18] = Cell Viability - LYMP2-004 (AID 966); also: nearly all actives have a fitted effect of over 65% in size; also: potency is read from the fitted curve at half-maximal effect
# Outline: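 qHTS cytotoxicity: human lymphoblastoid line, 24 hr compound treatment, 37 C, complete medium. Viability read as cellular ATP via luciferase luminescence; tetraoctylammonium bromide served as positive control.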
# [19] = Cell Viability - LYMP2-005 (AID 967); also: potency is read from the fitted curve at half-maximal effect
# Outline: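 qHTS viability screen in LYMP2-005 cells: 24 h at 37 C with compound, ATP luminescence via CellTiter-Glo, AC50 from Hill curves.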
structure (smiles),measurement,setting,value
CCC1OC(=O)C(C)C(OC2CC(C)(OC)C(O)C(C)O2)C(C)C(OC2OC(C)CC(N(C)C)C2O)C(C)(O)CC(C)C2NC(COCCOC)OC(C2C)C1(C)O (configuration not stated),Potency,[1],inactive
NC(=O)c1cccc2cn(-c3ccc(C4CCCNC4)cc3)nc12 (configuration not stated),Potency,[1],25.1 µM (active)
Clc1cc(Cl)c(OCC#CI)cc1Cl,Potency,[1],inactive
N#C/C(=C\c1ccc(O)c(O)c1)C(N)=S,outcome,[2],inactive
same,Potency,[3],5.62 µM (active)
same,Potency,[4],inactive
same,outcome,[5],inactive
same,outcome,[6],inactive
same,outcome,[7],inactive
same,outcome,[8],inactive
C=CCN1CCc2cccc3c2C1Cc1ccc(O)c(O)c1-3 (configuration not stated),outcome,[9],inactive
O=C(OC1CCN(CCCl)CC1)C(c1ccccc1)c1ccccc1,outcome,[2],inactive
same,Potency,[3],2.51 µM (active)
same,Potency,[4],inactive
same,outcome,[5],inactive
same,outcome,[6],inactive
same,outcome,[7],inactive
same,outcome,[8],inactive
same,outcome,[9],inactive
CCc1c(C(=O)OC)ncc2[nH]c3cc(OC)c(OC)cc3c12,outcome,[2],inactive
same,Potency,[3],5.62 µM (active)
same,Potency,[4],inactive
same,outcome,[5],inactive
same,outcome,[6],inactive
same,outcome,[7],inactive
same,outcome,[8],inactive
O=C(O)C1=CCCN(CCOC(c2ccc(C(F)(F)F)cc2)c2ccc(C(F)(F)F)cc2)C1,Z-AUC,[10],-1.16 (inactive)
same,Z-AUC,[10]; measured here: PEO1 parental Z-AUC,-0.857
same,Z-AUC,[10]; measured here: PEO4 Z-AUC,-0.457
C[C@]12CC[C@H](O)CC1=CCC1C2CC[C@]2(C)C(=O)CC[C@@H]12 (some centres not stated),Potency,[11],inactive
same,outcome,[9],inactive
same,Potency,[12],inactive
same,Potency,AS120,inactive
CCCN1CCc2cc(O)cc3c2C1Cc1ccc(O)c(O)c1-3 (configuration not stated),Potency,[11],inactive
CNCC[C@@H](Oc1ccc(C(F)(F)F)cc1)c1ccccc1,Potency,[11],inactive
C[N+]1([O-])[C@@H]2CC(OC(=O)[C@@H](CO)c3ccccc3)C[C@@H]1[C@H]1O[C@H]12 (some centres not stated),Potency,[12],inactive
same,Potency,AS120,inactive
O=S1OCC2C(CO1)C1(Cl)C(Cl)=C(Cl)C2(Cl)C1(Cl)Cl (configuration not stated),Potency,[13],inactive
COC(=O)NC(=S)Nc1ccccc1NC(=S)NC(=O)OC,Potency,[13],inactive
same,outcome,[14],inactive
same,max response,[15],-30.4% and 40.5%
same,Potency,[16],inactive
same,Potency,[17],inactive
C/C=C/c1ccc2c(c1)OCO2,Potency,[18],inactive
same,Potency,[19],inactive
ClC1=C(Cl)C2(Cl)C3C4CC(C5OC45)C3C1(Cl)C2(Cl)Cl (configuration not stated),Potency,[18],20 µM (active)
same,Potency,[19],20 µM (active)
same,Potency,[13],31.6 µM (active)
same,Potency,[12],inactive
same,Potency,AS120,inactive
ClC(Cl)=C(c1ccc(Cl)cc1)c1ccc(Cl)cc1,Potency,[18],inactive
same,outcome,[14],inactive
same,max response,[15],6.36% and 34.1%
same,Potency,[16],inactive
C=CCc1ccc(OC)cc1,Potency,[19],inactive
same,max response,[15],-9.08%
same,Potency,[16],inactive
CCc1cccc(CC)c1N(COC)C(=O)CCl,Potency,[13],50.1 µM (active)
same,outcome,[14],inactive
same,Potency,[17],inactive
CCOCN(C(=O)CCl)c1c(C)cccc1CC,Potency,[17],inactive
CCNc1nc(Cl)nc(NC(C)C)n1,Potency,[18],inactive
same,Potency,[19],inactive
COP(=S)(OC)Oc1ccc([N+](=O)[O-])cc1,outcome,[14],inactive
same,max response,[15],-15.9%
same,Potency,[16],inactive
same,Potency,[17],inactive
